Potency and affinity values are given separately. The source made the active and inactive calls. Entries that show only a call come without a potency. The rule behind the calls is not given here.
Test: host cell cytotoxicity of antiviral hits, dose response, cytotoxicity control for West Nile virus antiviral project, secondary assay (AID 1650)
Settings: Mammalian host cell viability, cytotoxicity counter-screen; series mostly up to 10 µM

Row | Compound | outcome
1 | COc1ccc(C2c3[nH]c4ccccc4c3CCN2C(=O)c2cc3ncccn3n2)c(F)c1 (stereo not given) | inactive
2 | CCOC(=O)c1nn(-c2ccccc2)c2nc(-c3ccc(OC)cc3)c(C#N)c(=O)n12 | inactive
3 | Cc1coc(NC(=O)CSc2nc(-c3ccncc3)cc(C(F)(F)F)c2C#N)n1 | inactive
4 | CN(C)CCCN(C(=O)c1ccco1)c1nc2ccc(Cl)cc2s1 | inactive
5 | O=C(NC1CCCC1)C(c1ccncc1)N(Cc1ccccc1)C(=O)c1ccc(-c2ccccc2)[nH]1 (stereo not given) | inactive
6 | CN(C)CCCN1c2ccc([N+](=O)[O-])cc2CCc2cc([N+](=O)[O-])ccc21 | inactive
7 | COc1cc(C=Nc2c(C)cc(C)cc2C)ccc1OC(C)=O | inactive
8 | COC(=O)c1ccc(/C=C2/SC(=S)N(CCCC(=O)Nc3ccc(O)cc3)C2=O)cc1 | inactive
9 | CC[C@H]1CC2CN3CCc4c([nH]c5c([C@H]6C[C@H]7[C@H](CC)CN(C)[C@@H](Cc8c6[nH]c6ccccc86)[C@H]7C(=O)OC)c(OC)ccc45)C(C(=O)OC)(C2)C13 | inactive
10 | COc1ccc(N2CCN(c3oc(-c4ccc(OC)c(OC)c4)nc3C#N)CC2)cc1 | inactive
11 | Cc1ccc(C)c(CN2C(=O)c3ccccc3S(=O)c3ccc(C(=O)NCCCN4CCCC4)cc32)c1 (stereo not given) | inactive
12 | O=c1c(O[C@@H]2O[C@H](CO)[C@@H](O)[C@H](O)[C@H]2O)c(-c2ccc(O)c(O)c2)oc2cc(O)cc(O)c12 | inactive
13 | CCC1CCCCN1CCCNC(=O)c1ccc(/C=C2/Sc3ccccc3NC2=O)cc1 (stereo not given) | inactive
14 | CCOc1c2ccoc2nc2c(OC)c(OC)ccc12 | inactive
15 | CC(/C=N/Nc1nc(N2CCCCC2)nc(N2CCCCC2)n1)=C\c1ccccc1 | inactive
16 | Cc1cccc(C)c1Nc1nc2ccccc2o1 | inactive
17 | CC(NC(=O)/C=C/c1cnc2ccccc2n1)C12CC3CC(CC(C3)C1)C2 (stereo not given) | inactive
18 | CN(C)CCNc1ncnc2c1sc1nc(N3CCCC3)c3c(c12)CC(C)(C)OC3 | inactive
19 | Cc1ccc(-c2nc3ccccc3s2)cc1NC(=S)NC(=O)c1cccc2ccccc12 | inactive
20 | O=C(CNc1cccc2ccccc12)N/N=C/c1ccc([N+](=O)[O-])o1 | inactive

Row | Compound | outcome
21 | Cc1cccc(-c2ccc(NC(=O)C3CCN(CC4CC4)CC3)cc2)c1 | inactive
22 | O=C(Nc1ccc(F)cc1)c1nc[nH]c1C(=O)Nc1ccccc1[N+](=O)[O-] | inactive
23 | O=C(O)C1CCCN1C(=O)c1cncc(Br)c1 (stereo not given) | inactive
24 | CCC(C)NC(=O)/C(=C/c1ccco1)c1ccccc1 (stereo not given) | inactive
25 | Cc1ccc(Sc2nnc(Cc3ccccc3)c3ccccc23)cc1 | inactive
26 | CC(CN1CCCC1)C(=O)NN (stereo not given) | inactive
27 | CCOC(=O)c1c(CSCc2ccccc2)oc2ccc(O)c(CN(C)C)c12 | inactive
28 | O=C(Nc1ccc2nc3n(c(=O)c2c1)CCCC3)c1cc([N+](=O)[O-])ccc1F | inactive
29 | CC1=CC(C)(C)N2C(=O)C3(NCCc4c3[nH]c3ccccc43)c3cc(C)cc1c32 (stereo not given) | inactive
30 | CCCCn1c(=N)n(CC(O)COc2ccc(C)cc2)c2ccccc21 (stereo not given) | inactive
31 | O=C(CN1C(=O)/C(=C/c2ccc(C(F)(F)F)cc2)Sc2ccccc21)NCCCN1CCOCC1 | inactive
32 | c1ccc(-c2ccc(-c3[nH]ncc3CN3CCC(N4CCSCC4)CC3)cc2)cc1 | inactive
33 | CN(CCCNC(=O)c1cc2c(Cl)nc3ccccc3c2s1)Cc1ccccc1 | inactive
34 | O=C(CNC(=S)N(Cc1ccccc1F)C1CCCCC1)NCC1CCCO1 (stereo not given) | inactive
35 | Cc1cccn2c(=O)c3cc(C(=O)NCCN4CCOCC4)c(=N)n(Cc4ccc(F)cc4)c3nc12 | inactive
36 | CC(C)C(C(=O)Nc1ncn[nH]1)N1C(=O)c2ccccc2C1=O (stereo not given) | inactive
37 | CC(=O)N[C@@H](C)C(=O)N1CCC(n2nccc2NC(=O)CCCc2ccccc2)CC1 | inactive
38 | Cc1ccc2oc(=O)c3cc(C(=O)NCCCN4CC(C)CC(C)C4)sc3c2c1 (stereo not given) | inactive
39 | COc1ccc(-c2cc(C(=O)c3c(N)n(C)c(=O)n(C)c3=O)c3ccccc3n2)cc1OC | inactive
40 | CCOc1ccc(C(=O)CCC(=O)O)cc1 | inactive

Reference: PubChem BioAssay AID1650 (Southern Research Specialized Biocontainment Screening …, 2009)
